DT40 TDP1 no CPT – qHTS for Inhibitors of human tyrosyl-DNA phosphodiesterase 1 (TDP1): qHTS in cells in absence of CPT | hit rate 15% among 420,000 | DT40 Tdp1-/- hTDP1 cells, no CPT, ATP luminescence, 48 h | Potency, µM (highest dose often 46.2 µM), for inactives: at the top dose activity change, negative = growth inhibition, most hits filed as inhibitors | AID 686978, 2013; further: potency means the concentration at half of the fitted maximal effect; nearly all actives have a fitted effect of over 55% in size
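Chicken DT40 Tdp1-/- cells complemented with human TDP1, screened without camptothecin (DMSO vehicle only), 400 cells/well. Compounds pin-transferred, cells incubated at 37 °C for at least 48 hr. Growth read as ATP-dependent luminescence (CellTiter-Glo, 30 min at RT).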
VP16 counter – Gal4-VP16 reporter inhibition counter-screen; Potency, µM (top dose mostly 53.6 µM), for the others: at the top dose activity, negative = inhibition, usual class: inhibitors; hit rate 3.5% among 310,000; Drosophila S2 Gal4-VP16 UAS-luciferase, luminescence, 20 h;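 further: Gal4-VP16 expression switched on by copper sulfate through the metallothionein promoter; potency means the concentration at half of the fitted maximal effect; nearly all actives have a fitted effect of over 50% in size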
DT40 TDP1 CPT – growth inhibition of DT40 Tdp1-/-;hTDP1 cells with camptothecin (screen for TDP1 inhibitors). Potency, µM (series often up to 46.2 µM), for inactives: at the top dose activity change, negative = growth inhibition, usual class: inhibitors. AID 686979. chicken DT40 Tdp1-/-;hTDP1 cells + 20 nM CPT, ATP luminescence, 48 h. hit rate 12% among 420,000; further: potency means the concentration at half of the fitted maximal effect; nearly all actives have a fitted effect of over 55% in size
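Cell growth measured by CellTiter-Glo luminescence after a minimum 48 h, 37 C compound exposure with 20 nM CPT in Tdp1-knockout DT40 cells stably expressing hTDP1, seeded 400/well; qHTS titration format.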
RORg inh – inhibitors of mouse ROR gamma transcriptional activity; P51450; Potency, µM (doses to about 53.6 µM), without a hit: at the top dose activity change, negative = inhibition, actives largely listed as inhibitors; hit rate 5.4% among 310,000; AID 2551; Drosophila S2 Gal4-RORgamma UAS-luciferase reporter, 20 h; further: potency means the concentration at half of the fitted maximal effect; nearly all actives have a fitted effect of over 60% in size
Target sequence (P51450 whole entry, looked up, the tested form may be a part): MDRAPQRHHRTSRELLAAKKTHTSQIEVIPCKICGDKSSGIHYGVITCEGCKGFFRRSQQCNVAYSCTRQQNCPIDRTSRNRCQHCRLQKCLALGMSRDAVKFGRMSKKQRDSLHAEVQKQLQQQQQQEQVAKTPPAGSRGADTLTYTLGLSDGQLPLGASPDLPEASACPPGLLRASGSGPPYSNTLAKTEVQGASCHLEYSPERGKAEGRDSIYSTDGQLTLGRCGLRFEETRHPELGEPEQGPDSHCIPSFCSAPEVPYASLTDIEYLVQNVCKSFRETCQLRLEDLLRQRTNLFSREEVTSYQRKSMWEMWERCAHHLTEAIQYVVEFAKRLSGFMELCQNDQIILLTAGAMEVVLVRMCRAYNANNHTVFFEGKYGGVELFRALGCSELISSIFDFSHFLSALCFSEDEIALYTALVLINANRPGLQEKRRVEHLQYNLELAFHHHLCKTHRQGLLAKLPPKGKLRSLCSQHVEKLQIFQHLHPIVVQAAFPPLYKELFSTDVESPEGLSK
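Drosophila Schneider cells stably carrying a metallothionein-driven Gal4 DBD–ROR gamma fusion and a UAS-Photinus luciferase reporter were exposed to compound for 1 hr, then induced with copper sulfate (700 uM final) for 20 hr at ambient temperature before luminescence reading.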
IL1B secr inh – blocks inflammasome-driven IL-1 beta release; THP-1 LPS/ATP IL-1B secretion, AlphaLISA, 16 h; stronger effect = lower value; activity change, % at 57.5 µM; hit rate 4.7% among 360,000; in the data active means activity change below about -50%; inconclusive means mostly about -30% to -49%
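Secreted IL-1B measured by AlphaLISA bead assay after 16 h compound exposure of THP-1 cells; compounds (final up to 57.5 uM) added 1 h before LPS (250 ng/mL) and ATP (1.25 mM) stimulation; lower signal means less secretion.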
ELG1 DNA repair – blocks ELG1-dependent DNA repair in HEK293T cells; HEK293T ELG1-luciferase reporter, luminescence, 16 h; DNA damage induced by 5-fluorouridine; hit rate 2.3% among 330,000; AID 504467; Potency, µM (highest dose often 46.1 µM), for inactives: at the top dose activity change, negative = inhibition, most hits filed as inhibitors; further: potency means the concentration at half of the fitted maximal effect; nearly all actives have a fitted effect of over 55% in size
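Overnight (16 hr) co-exposure of 2,000 cells/well to 5-fluorouridine and compound at 37 °C preceded detection. Luciferase was quantified via ONE-Glo luminescence; loss of signal denotes inhibition.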
* = called active by the depositor; u = inconclusive; x = not tested or not shown; [ ] = another dose, or the depositor's remark. In the library only some 21% were active in any assay of this set; here they are far more common. Unless noted, the call rests on the fitted dose curve; in most records, active means well fitted curve in the direction sought with a large enough effect; inconclusive means small, poorly fitted or top-dose-only effect, or another doubt; inactive means no such curve, though single readings can be large; an effect the other way counts as inactive or inconclusive. On the % scale 0 is the no-effect control and ±100 the full control effect.

SMILES	DT40 TDP1 no CPT	VP16 counter	DT40 TDP1 CPT	RORg inh	IL1B secr inh	ELG1 DNA repair
CCCn1nnnc1NCc1ccc(SC)cc1	-4%	5%	-9%	-3%[1.91 µM]	-58*	-18%
CCOc1cccc(=O)c2c(C)n(Cc3ccco3)c(C)c12	7%	3.5µM*	-6%	0%	-7	u
COc1ccc(N(CC(=O)NCc2ccccc2Cl)S(=O)(=O)c2c(C)nn(C)c2C)cc1	u	x	-6%	x	x	x
CCn1cc2nc(SCc3cccc(C(F)(F)F)c3)n(CCc3ccccc3)c(=O)c2n1	13µM*	x	23µM*	x	x	x
COc1ccc(-c2csc(NC(=O)CC(NC(C)=O)c3ccccc3)n2)cc1OC (stereo unspecified)	u	-2%	u	13%	-27	-3%
Cc1nc(-c2ccc(OCC(C)C)c(C#N)c2)sc1C(=O)O	-25%	x	-16%	x	x	x
COC(=O)C(NS(N)(=O)=O)C(C)C (stereo unspecified)	x	5%	x	-15%	x	x
COc1ccc(OC)c(NC(=O)c2cnc(Nc3ccccc3OC)c3ccccc23)c1	5.8µM*	-13%	5.2µM*	-12%	-10	u
COc1ccccc1-n1c(=O)c2c3c(sc2n2c(=S)[nH]nc12)CCC3	-20%	-30%	-15%	13µM*	4	10%
Cc1cccc(C)c1NC(=O)CSc1nc2ncccc2o1	-20%	x	0%	x	x	x
CCOC(=O)/C(=C\c1ccc(OC)c(OC)c1)C(=O)c1cccnc1	u	-2%	-28%	-18%	-7	u
CCOC(=O)N1CCC(NC(=O)c2ccc(N3CCC4(CC3)OCCO4)c([N+](=O)[O-])c2)CC1	u	-16%	u	21%	-3	16µM*
COc1cc2oc(=O)cc(CN3CCN(c4ccccc4F)CC3)c2cc1Cl	u	x	u	x	14	x
Cc1cc(C)n(-c2nc(C)c(C)c(=O)n2CC(=O)Nc2ccc(OC(F)(F)F)cc2)n1	18µM*	x	15µM*	x	x	x
Cn1nc(C(C)(C)C)cc1NC(=O)C1(C)CCN1C(=O)CCc1ccccc1 (stereo unspecified)	u	x	u	x	-3	x
Cc1cc(C)c(C(=O)OCc2csc(CC(=O)Nc3ccccc3C)n2)c(C)c1	u	x	u	x	0	u
O=P(COCCOCP(=O)(c1ccccc1)c1ccccc1)(c1ccccc1)c1ccccc1	-19%	-8%	0%	2%	-9	-14%
CCOC(=O)C1(Cc2cccc(F)c2)CCN(Cc2cn(CC)nc2C)CC1	u	2%	1%	15%	-20	15%
CCOc1ccc(-n2c(C)nc3cc(C(=O)NCCC4=CCCCC4)ccc32)cc1	16µM*	x	18µM*	x	x	x
COc1cc2c(cc1OC)C1(Nc3c-2c(Cc2ccccc2)nn3-c2ccccc2)C(=O)Nc2ccccc21 (stereo unspecified)	23µM*	-6%	u	27%	-18	13µM*
CCc1nc2c(sc3nc4c(cc32)COC(C)(C)C4)c(=O)n1Cc1ccco1	23µM*	-9%	23µM*	-1%	0	u
CCCCCCCCCCCC(=O)OC[C@@H](O)C1OC[C@H](O)[C@H]1O (stereo partly specified)	-15%	x	7%	x	x	x
N#CC1(Cc2ccc([N+](=O)[O-])cc2)c2ccccc2C=CN1C(=O)c1ccccc1 (stereo unspecified)	15µM*	-4%	u	-8%	-20	0%
O=C(CSc1nc2ncccc2[nH]1)Nc1ccccc1-c1ccccc1	-14%	-25%	u	-3%	11	-20%
C(=N\Nc1nc(N2CCCC2)nc(N2CCCC2)n1)/c1ccccc1OCc1ccccc1	u	-21%	u	2.8µM*	u	u
SMILES	DT40 TDP1 no CPT	VP16 counter	DT40 TDP1 CPT	RORg inh	IL1B secr inh	ELG1 DNA repair
c1ccc(-c2n[nH]c3c2CCC3)cc1	-11%	-21%	3%	13µM*	-6	-1%
CCC(=O)NC(=S)NNC(=O)c1ccccc1[N+](=O)[O-]	1%	-15%	1%	18µM*	-5	-2%
N#C/C(=C\c1ccccc1[N+](=O)[O-])C(=O)NCc1ccccc1	21µM*	u	-21%	u	-29	1.8µM*
CCOC(=O)c1c(NC(=O)c2ccc(C)cc2)sc2c1CC(C)(C)OC2	18µM*	1%	u	-7%	-16	8.2µM*
Cc1ccc2c(=O)cc(C(=O)Nc3c(C)n(C)n(-c4ccccc4)c3=O)oc2c1C	-6%	x	2%	x	x	x
COc1ccc(CC(N)c2csc(Nc3ccccn3)n2)cc1 (stereo unspecified)	26µM*	x	23µM*	x	-50*	x
CCn1c(SCC(=O)Nc2ccccc2C)nc2nc3c(cc2c1=O)COC(C)(C)C3	10µM*	-7%	u	-1%	u	13µM*
O=C(O)/C=C1\CCCc2ccccc2[C@H]1O	-6%	-10%	-11%	2%	x	x
CCCCn1c(=O)c2oc3ccccc3c2n(Cc2cccc(C)c2)c1=O	u	x	-14%	x	x	x
C=CCOc1c(OC)cc(/C=N/Nc2cccc(C(=O)O)c2)c(Br)c1Br	16µM*	5%	16µM*	3%	0	u
COc1cccc(-n2nc(C#N)c(Cl)cc2=O)c1	2.9µM*	7.1µM*	2.3µM*	3.5µM*	-101*	u
CC1(C)CC(=O)C=C(NCCc2ccccc2)C1	-16%	3%	17%	-6%	-2	-12%
Oc1ccc(N=Nc2nc(-c3ccccc3)c(-c3ccccc3)[nH]2)cc1	23µM*	u	u	13µM*	0	u
O=C(COC(=O)CCS(=O)(=O)c1ccc(Cl)cc1)NCCc1ccc(Cl)cc1Cl	7%	u	12%	-36%	6	21%
O=C1NC(=Nc2ccccc2)SC1Cc1ccccc1 (stereo unspecified)	-27%	0%	-13%	-12%	-10	1%
CCOC(=O)C1CCCN(C(=O)c2ccc3[nH]c4c(c3c2)CC(C)CC4)C1 (stereo unspecified)	u	x	-19%	x	9	-10%
Cc1noc(C)c1S(=O)(=O)Nc1ccc2c(c1)C(=O)N([C@H](C)CO)C[C@H](C)[C@@H](CN(C)Cc1ccc(C(=O)O)cc1)O2	8%	x	-7%	x	8	u
CC(=O)Nc1ccc(S(=O)(=O)NCCSCc2c(Cl)cccc2Cl)cc1	u	-28%	u	u	-66*	23µM*

High-throughput results as filed in PubChem BioAssay.
